Screens (PubChem BioAssay)
KDM5B inh: KDM5B demethylase inhibition. Q9UGL1. KDM5B demethylase, FDH-coupled NADH fluorescence (FDH is formaldehyde dehydrogenase). Potency, µM (top dose mostly 57.7 µM), most hits filed as inhibitors. actives 2.6% (n = 220,000); active = well fitted inhibition curve with a large enough effect; note: 0% is about no effect; nearly all actives have a fitted effect of over 70% in size
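qHTS format, multiple compound concentrations. Buffer 50 mM HEPES pH 7.5/0.01% Tween-20; 200 nM KDM5BΔAP final; 10 min compound preincubation; substrate-mix levels 12.5 µM peptide, 25 µM α-KG, 0.25 mM NAD⁺; 30 min RT; ΔRFU.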
The depositor's hits bear a star; ! = a repeat was not active. The sample as a whole holds a higher share of hits than the screen did. Potency is the fitted concentration of half-maximal effect.

Results for c1ccc2oc(CSc3ccc4c(c3)OCCCO4)nc2c1 ?
KDM5B inh: inactive

How did CN(C)C1(c2nnnn2-c2ccc3c(c2)OCCO3)C2CC3CC(C2)CC1C3 (stereo not given) do in these assays?
KDM5B inh: inactive

Results for CSCC[C@@H]1NC(=O)c2cc(NC(=O)c3ccc(-n4cnnn4)cc3)ccc2NC1=O ?
KDM5B inh: inactive

What do the screens show for `CC(C)(C)c1ccc(C(=O)NCCSc2c[nH]c3ccccc23)cc1`?
KDM5B inh: inactive

How did CCOC(=O)C1(Cc2ccccc2F)CCCN(C(=O)c2c(C)nc3sccn23)C1 (stereo not given) do in these assays?
KDM5B inh: inactive

What do the screens show for `Cc1ccc(C(C)NC(=O)Cc2c[nH]c3ccccc23)o1` (stereo not given)?
KDM5B inh: inactive

Results for COc1cc(CNC(=O)c2ccc3cn[nH]c3c2)cc(OC)c1OC ?
KDM5B inh: inactive

How did Cc1ccc(NC(=O)c2cc3n(n2)CC(c2ccc4c(c2)OCO4)OC3)cc1F (stereo not given) do in these assays?
KDM5B inh: 22.4µM*

What do the screens show for `COc1ccc(-c2n[nH]c3c2CC(=O)N(CC2CCOCC2)C3)cc1F`?
KDM5B inh: inactive

How did CN1CCN(c2ccc(-c3cc4c(ccn4C)c(C(=O)NCCC(N)=O)n3)cc2)CC1 do in these assays?
KDM5B inh: inactive

What do the screens show for `Cc1ccc(-c2cnoc2NC(=O)CSc2nc(-c3cccc(Cl)c3)cc(=O)[nH]2)cc1`?
KDM5B inh: inactive

What do the screens show for `Cc1cn2nc(C(=O)NCc3ccncc3)cc2c(N2CCSCC2)n1`?
KDM5B inh: inactive

How did CCCCCCCC(=O)Nc1c(C)cc(C)cc1C do in these assays?
KDM5B inh: inactive

How did O=C(c1ccc(Cn2cncn2)cc1)N1CCN(c2ccccc2F)CC1 do in these assays?
KDM5B inh: inactive

What do the screens show for `CCN(CC)CC(=O)N1CCC(C(=O)Nc2ccc(-c3nc4ccccc4o3)cc2)CC1`?
KDM5B inh: 28.2µM*

What do the screens show for `O=C(Cn1c2c(c(=O)n1Cc1ccccc1)CCN(Cc1ccccc1)C2)NCc1cnccn1`?
KDM5B inh: inactive

What do the screens show for `Cc1ccc(-c2nc(CN3CCCC3c3ccsc3)co2)cc1` (stereo not given)?
KDM5B inh: inactive

How did Cc1cc(CN2CCc3nc(C(C)C)nc(-c4ccc(Cl)cc4)c3CC2)no1 do in these assays?
KDM5B inh: inactive

How did CC(C)(C)CC(=O)N[C@H]1C[C@H]2C(=O)Nc3ccc(-c4cccs4)cc3C(=O)N2C1 do in these assays?
KDM5B inh: 17.8µM*

How did O=C(Nc1ncc(-c2ccccc2)c2c1OCC2)c1ccccc1 do in these assays?
KDM5B inh: inactive

Results for CC(NC(=O)C1CCCc2ccccc21)c1ccc(Br)cc1 (stereo not given) ?
KDM5B inh: inactive

How did CS(=O)(=O)c1ccc(F)c(NCc2ccccc2Cl)c1 do in these assays?
KDM5B inh: inactive

Results for COC(=O)[C@@H]1Cc2nc[nH]c2CN1Cc1ccc(C(=O)O)cc1 ?
KDM5B inh: 39.8µM*

What do the screens show for `Fc1ccccc1-c1noc(N2CCOCC2)n1`?
KDM5B inh: inactive

How did CCn1cc(CN2CCC3(CC2)CN(C)CC3COC)cn1 (stereo not given) do in these assays?
KDM5B inh: 25.1µM*

Results for CS(=O)(=O)N1CCCc2cc(C(=O)Nc3ccc(-c4nnc5n4CCCCC5)cc3)ccc21 ?
KDM5B inh: inactive

How did CC(C)NC(=O)N1CC[C@@H](CC(=O)O)[C@@H](CC2=NCCc3cc(F)ccc32)C1 do in these assays?
KDM5B inh: inactive

Results for Cc1occc1C(=O)Nc1nc(CC(=O)Nc2ccccc2)cs1 ?
KDM5B inh: inactive

Results for COc1ccc(-c2nc(C(=O)NC3CC3)n3ccccc23)cc1 ?
KDM5B inh: 31.6µM*

How did O=C(O)c1ccccc1NS(=O)(=O)c1ccc(N/N=C/c2c(-c3ccccc3)[nH]c3ccccc23)c([N+](=O)[O-])c1 do in these assays?
KDM5B inh: inactive

What do the screens show for `Cc1ccc(C(=O)NC(C)C2CCCO2)cc1` (stereo not given)?
KDM5B inh: inactive

What do the screens show for `Cc1cccc(N2CCN(C(=O)c3noc(-c4ccc[nH]c4=O)n3)CC2)c1`?
KDM5B inh: 28.2µM*

How did O=C1CC2(CCN(C(=O)c3ccccc3)CC2)Oc2ccccc2N1 do in these assays?
KDM5B inh: inactive

Results for CN(C)C[C@@H]1CN(S(C)(=O)=O)C[C@H]1NC(=O)c1ccc2nc[nH]c2c1 ?
KDM5B inh: inactive

What do the screens show for `CCc1ccc(/C(C)=N/NC(=O)c2ccc(C(C)(C)C)cc2)cc1`?
KDM5B inh: inactive

How did Cc1nc2cc(NC(=O)c3cccc(C)c3C)ccc2o1 do in these assays?
KDM5B inh: inactive

What do the screens show for `CCCCCCCCCCCCSCCS(=O)(=O)OCC(F)(F)C(F)F`?
KDM5B inh: inactive

What do the screens show for `CCn1c(SCC(=O)c2ccc(Br)s2)nnc1-c1ccccc1`?
KDM5B inh: inactive

Results for CC#CCn1cc2c3c(cccc31)[C@H](CC(C)C)N[C@H](C(=O)NCCNC(C)=O)C2 ?
KDM5B inh: 31.6µM*

How did O=C(NC1CC1)c1cc2c(=O)[nH]c(-c3ccccc3)cn2n1 do in these assays?
KDM5B inh: 28.2µM*

Results for COc1cccc(-c2noc(-c3ccc(NCCCSC)nc3)n2)c1OC ?
KDM5B inh: 28.2µM*

What do the screens show for `COc1cccc(NC(=O)c2cc3c(N(C)Cc4ccccc4)nc(C)cn3n2)c1`?
KDM5B inh: 28.2µM*

How did CC(C)CCN(C(=O)CN1c2ccccc2CC1C)c1c(N)n(Cc2ccccc2)c(=O)[nH]c1=O (stereo not given) do in these assays?
KDM5B inh: inactive

What do the screens show for `CC(C)c1ccc(CC(=O)N2CCCc3ncc(C(=O)Nc4ccn(C)n4)cc32)cc1`?
KDM5B inh: inactive

How did Cc1ccc(C(=O)NC[C@H]2O[C@@H](CC(=O)N3CCN(c4ccccc4)CC3)[C@H](O)[C@@H]2O)cc1 do in these assays?
KDM5B inh: inactive

Results for COc1ccc(-c2ccnc3nc(Cc4cc(F)cc(F)c4)nn23)c(F)c1 ?
KDM5B inh: inactive

What do the screens show for `COc1ccc(-c2noc(C(=O)O)c2[C@@H](C)NS(=O)(=O)CC(C)C)cc1`?
KDM5B inh: inactive

Results for CN1C[C@H](NCc2ccc(F)cc2)CCC[C@@H](C(=O)N(C)Cc2cccnc2)CC1=O ?
KDM5B inh: inactive

How did Cc1cc(C(=O)NCC2Cn3cccc3C(=O)N2Cc2ccccc2)n(C)n1 (stereo not given) do in these assays?
KDM5B inh: inactive

What do the screens show for `CCc1ccc(N(CC(=O)Nc2ccccc2C(=O)NCC2CCCO2)S(C)(=O)=O)cc1` (stereo not given)?
KDM5B inh: inactive

How did O=C(Nc1ccccc1Cl)C1CCCN1c1nc2ncccc2o1 (stereo not given) do in these assays?
KDM5B inh: inactive

Results for Cc1cc(C)c(NC(=O)c2cc3cc(Br)ccc3oc2=O)c(C)c1 ?
KDM5B inh: inactive

Results for Cc1cc(-c2cccc(COc3ccc4c(cnn4CC[S+](C)(=O)[O-])c3)c2)ccn1 ?
KDM5B inh: inactive

How did CNC(=O)c1cccc(-c2cnc(Nc3cccnc3)c3c2CCO3)c1 do in these assays?
KDM5B inh: inactive

What do the screens show for `CCOc1ccc(NC(=O)CSc2nc3cc(C)[nH]c3c(=O)n2C)cc1`?
KDM5B inh: inactive

Results for CN1C(=O)C2(CC(=O)Nc3c2sc(C(=O)O)c3-c2ccccc2)c2ccccc21 (stereo not given) ?
KDM5B inh: inactive

Results for Cc1nc(C2(NC(=O)CCn3c(=O)oc4ccccc43)CCCCC2)no1 ?
KDM5B inh: inactive

How did O=C(CN1C(=O)NC(c2ccc(Cl)cc2)C2=C1COC2=O)Nc1cccc(F)c1 (stereo not given) do in these assays?
KDM5B inh: inactive

Results for COCCN1C(=O)c2ccccc2C(C(=O)NCCc2ccccc2)C12CCCC2 (stereo not given) ?
KDM5B inh: inactive
